Test results from PubChem BioAssay AID504332 (National Center for Advancing Translational Sciences (NCATS), 2011).
Hit rate of the full screen: of about 350,000 compounds, about 31,000 (8.9%) were called active. Roughly 15% stayed inconclusive and do not appear here. The call rests on the fitted dose curve; in most records, active means well fitted inhibition curve with a large enough effect; inconclusive means small, poorly fitted or top-dose-only effect; inactive means no such curve, though single readings can be large or run the other way. Shown is part of a subset that was picked to be rich in actives. A structure can be active in one record and inactive in another.

Target: Histone-lysine N-methyltransferase EHMT2 (Homo sapiens) (UniProt Q96KQ7)
Sequence (Q96KQ7 913-1193 limits assumed): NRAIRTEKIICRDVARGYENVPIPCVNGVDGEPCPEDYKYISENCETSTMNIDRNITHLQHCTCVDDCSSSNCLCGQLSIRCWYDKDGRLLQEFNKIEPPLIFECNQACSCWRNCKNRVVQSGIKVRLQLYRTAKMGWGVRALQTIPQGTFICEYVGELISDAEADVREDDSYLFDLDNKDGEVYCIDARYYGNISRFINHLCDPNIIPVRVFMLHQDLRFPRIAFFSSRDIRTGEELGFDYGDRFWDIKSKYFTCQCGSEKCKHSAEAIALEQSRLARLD
Assay: qHTS Assay for Inhibitors of Histone Lysine Methyltransferase G9a; further: nearly all actives have a fitted effect of over 75% in size
Details: G9a H3K9 monomethylation, AlphaScreen, 2 h; series mostly up to 59 µM
Summary of the method: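 Quantitative HTS format: methyltransferase activity on a biotin-tagged H3K9 peptide is measured by AlphaScreen, using a rabbit anti-monomethyl-H3K9 antibody with streptavidin donor and anti-IgG acceptor beads. Final levels are 20 nM enzyme, 500 nM peptide, 20 uM SAM; 2 h RT.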
On the % scale 0 is the no-effect control and ±100 the full control effect; potency means the concentration at half of the fitted maximal effect.

activity, negative = inhibition, inactive:
COC(=O)c1ccc(-c2c(-c3ccccc3)ncc3cc(OC)c(OC)cc23)cc1 -32.8% [at 0.501 µM], O=C(Nc1ncccc1O)c1ccc(C(=O)c2ccccc2)cc1 -9.21% [at 0.501 µM], Cc1ccc(CNC(=O)c2c(-c3ccccc3)noc2C)cc1 -6.57% [at 102 µM], CCN(CC)c1ccc(NC(=O)CN2C(=O)NC3(CCc4ccccc43)C2=O)cc1 (stereo not drawn) 79.1% [at 12.7 µM], O=C1/C(=C/c2coc3ccc(O)cc3c2=O)SC(=S)N1c1ccccc1 -31.3% [at 12.7 µM], O=[N+]([O-])c1cc(C(F)(F)F)ccc1NCCc1ccncc1 21.9% [at 102 µM], COc1ccc(S(=O)(=O)NCc2cccnc2)cc1NC(=O)c1ccc(C)cc1 -33.4% [at 102 µM], Cc1ccc(S(=O)(=O)N(Cc2cccc([N+](=O)[O-])c2)C(=O)N2CCN(C)CC2)cc1 6.51% [at 2.33 µM], COC(=O)CN1C(=O)[C@H]2[C@@H](C3CC3)N3C(=O)CN(Cc4ccc(-c5ccccc5)cc4)C(=O)[C@@]3(Cc3ccccc3)[C@H]2C1=O -1.89% [at 102 µM], Cc1ccc(NC(=O)CSc2cccc3cccnc23)c(C)c1 -27.5% [at 102 µM], O=C(c1ccco1)N1CCC2(CC1)CN(c1ncccn1)C2 6.99% [at 12.7 µM], O=C1Nc2ccccc2/C1=C/c1ccnc2ccccc12 3.63% [at 102 µM], Cc1ccc(S(=O)(=O)N2[C@@H](c3cccc(Cl)c3)C(C(=O)O)=CC[C@H]2c2ccc(Cl)c(Cl)c2)cc1 13.5% [at 2.33 µM], CC(C)(C)NCC(O)COc1cccc2[nH]c(=O)[nH]c12 (stereo not drawn) 21.7% [at 12.7 µM], Cn1c2cc(B(O)O)sc2c2cnn(Cc3ccccc3F)c(=O)c21 0.244% [at 12.7 µM]

Potency, active:
Cc1cc(-c2csc(N)n2)c(C)n1-c1ccccc1 11.2 µM, Cc1ccnc(N2C(=O)c3ccccc3C2Nc2ccc3c(c2)OCCO3)c1 (stereo not drawn) 79.4 µM, O=C(CCCN=C1NS(=O)(=O)c2ccccc21)OCC(=O)c1ccc(F)c(F)c1 44.7 µM, O=C(NN1C(=O)C2C3C=CC(C3)C2C1=O)c1ccco1 (stereo not drawn) 12.6 µM, Cn1cc(CCC(=O)NCc2ccc3c(c2)OCO3)c2ccccc21 25.1 µM, CC1(C)Cc2c(C#N)c(SCc3nc4ccccc4[nH]3)nc(N3CCOCC3)c2CO1 39.8 µM, COc1ccccc1C(=O)NC(CCSC)C(=O)N1CCN(C/C=C/c2ccccc2)CC1 (stereo not drawn) 56.2 µM, Cc1ccc(Cl)cc1N1CCN(C(=O)c2cccc3c(=O)c(C)c(-c4ccccc4)oc23)CC1 7.94 µM, O=C(Nc1ccccc1)N1CCN(Cc2ccccc2)CC1 2 µM, COc1ccc(N2CCN(C(=O)COC(=O)c3cccc(S(=O)(=O)Nc4ccccc4OC)c3)CC2)cc1 15.8 µM, Nc1nnc(SCn2nnc3ccccc3c2=O)s1 28.2 µM, CS(=O)(=O)c1ccc(Cl)c(NC(=O)COC(=O)c2cccc(S(=O)(=O)N3CCCC3)c2)c1 56.2 µM, Cc1ccc(NC(=O)COC(=O)CNC(=O)c2ccc(Cl)cc2Cl)cc1S(=O)(=O)N1CCOCC1 50.1 µM, O=C(c1ccc[nH]c1=S)N1CCN(S(=O)(=O)c2ccc(Br)cc2Cl)CC1 8.91 µM, Cc1cc(-c2ccc(/C=N/n3cnnc3)o2)c([N+](=O)[O-])cc1C 50.1 µM, CC(C)(C)NCC(O)COc1cccc2[nH]c(=O)[nH]c12 (stereo not drawn) 1.12 µM, CN(C)CCn1c(=S)[nH]c2ccc(Cl)cc2c1=O 50.1 µM

Potency, inactive:
O=C(NCc1ccccc1)c1ccc2c(c1)nc1n2CCCCC1, CCOc1ccccc1NS(=O)(=O)c1cc2c3c(c1)C(C)C(=O)N3CCC2 (stereo not drawn), O=C(Cn1ncc2c3ccccc3n(Cc3ccccc3)c2c1=O)NC1CCCCCC1, CNC(=S)NNC(=O)c1cccn(Cc2ccccc2)c1=O, CCOc1ccc(CCNC(=O)Cn2nc(CC)n3c(cc4sc(CC)cc43)c2=O)cc1OCC, COc1ccc(Cl)cc1NC(=O)CSc1nc(=O)[nH]c2c1CCCC2, CCOC(=O)c1c(NC(C)=O)c2c3c(sc2n1Cc1c(C)cc(C)cc1C)CCCC3, Cn1nnnc1SCc1cc(=O)[nH]c2ccccc12, CCOc1ccc(N2CC(C(=O)NCc3ccccn3)CC2=O)cc1 (stereo not drawn), O=C(CN1CCCCC1)NC(=O)Nc1ccccc1F, Cc1ccc(CN(C)CC(=O)Nc2cccc([N+](=O)[O-])c2)o1, Cc1ccc(S(=O)(=O)CCC(=O)OCC(=O)N(C)C2CCS(=O)(=O)C2)cc1 (stereo not drawn), O=C(NCC(c1cccnc1)N1CCc2ccccc21)c1cccc(C(F)(F)F)c1 (stereo not drawn), CCOc1ccccc1C(=O)Nc1ccc2c(c1)N(C)C(=O)c1ccccc1S2, O=C(NCC(=O)N1CCCC(C(F)(F)F)C1)c1ccccc1F (stereo not drawn), Cc1ccc(NC(=O)C2CC(c3ccc(F)cc3)=NO2)cc1 (stereo not drawn), CCCCCC(=O)Nc1ccc(C(=O)N/N=C/c2ccc([N+](=O)[O-])cc2)cc1, Cc1cc(C(=O)COc2ccccc2[N+](=O)[O-])c(C)n1-c1cccc(S(=O)(=O)N2CCOCC2)c1, Cc1c(NC(=O)c2cc(=O)c3ccccc3o2)c(=O)n(-c2ccccc2)n1C, O=C(CSc1nnc(-c2ccco2)n1-c1ccccc1)NCCc1ccccc1, C=CCn1c(=O)c(C(=O)NCc2ccc3c(c2)OCO3)c(O)c2ccccc21, O=C(NCc1ccccc1)C(c1cccnc1)N(C(=O)c1csnn1)c1ccc(F)cc1 (stereo not drawn), Cc1ccc(OCc2n[nH]c(=S)n2-c2ccc(C)cc2)cc1, Cc1cccc(OCc2nnc(SCn3nnc4ccccc4c3=O)o2)c1, O=C(Nc1nc2ccc(F)cc2s1)c1nc(SCc2ccccc2F)ncc1Cl, O=S(=O)(Nc1ccc2nc(-c3cccc(Cl)c3)oc2c1)c1ccccc1, COc1cc(C(=O)NCC(=O)N2CC=C(c3ccccc3)CC2)cc(OC)c1OC, CC(C)(C)SCCSC1=CC(=O)CC(c2ccccc2)C1 (stereo not drawn), Cc1cc2c(cc3c(SCc4nc(-c5ccccc5)oc4C)nnc(C)n32)o1, COc1ccc(Cn2ccn(Cc3cccc(OC)c3)c(=O)c2=O)cc1, CC(C)CC(=O)NC(=S)Nc1cc(C(=O)O)ccc1Cl, CC(C)CC(=O)N1CCC(O)(CS(=O)(=O)Cc2ccccc2)CC1, Cc1ccc(C)n1-c1nnc(N2CCC(C(=O)NCc3ccccc3Cl)CC2)s1, CCc1nc2cccnc2n1-c1ccc(CC(=O)Nc2c(C)cccc2C)cc1, COC(=O)N/N=C/c1c[n+]([O-])c2ccccc2[n+]1[O-], O=c1cc(N2CCN(Cc3ccccc3)CC2)c(-c2ccccc2)n[nH]1, CC(=O)NNc1cc(=O)c2c(=O)n(C)c(=O)n(C)c2[nH]1, CCOc1ccccc1NC(=O)C1CCC(CNc2c(N3CCOCC3)c(=O)c2=O)CC1 (stereo not drawn), O=C(O)CC1S/C(=N\N=C/c2ccccc2O)N(c2ccc(O)cc2)C1=O (stereo not drawn), CCOc1ccc(NC(=O)CN(C)C(=O)Cc2sc(C)nc2-c2ccc(F)cc2)cc1OCC, Cc1ccc2nc(/C(C#N)=C\c3ccc(OC(=O)c4cccs4)cc3)[nH]c2c1, COc1cccc(NC(=S)NCc2ccco2)c1, Cc1cc(S(=O)(=O)N2CCOCC2)ccc1OCC(=O)Nc1cccc(C(F)(F)F)c1, Cc1ccc(S(=O)(=O)c2nc(-c3ccco3)oc2SCC(=O)Nc2ccc(F)cc2)cc1, O=C(NC1CC(=O)N(c2ccc(F)cc2)C1)c1cccs1 (stereo not drawn), COc1cccc(CC(=O)Nc2nc(-c3ccc(OC)c(OC)c3)cs2)c1, CN(c1ccccc1)S(=O)(=O)c1ccc(C(=O)NCCc2ccccc2)cc1, CCc1nnc(NC(=O)/C=C/c2ccc(C)o2)s1, Cc1ccc(-n2c(=O)c3cccnc3n2CC(=O)NCc2ccc(F)cc2)cc1C, CCn1c(SCC(=O)Nc2sc(C)c(C)c2C#N)nnc1C1CC1, COc1ccc(S(=O)(=O)c2cn(C)c3cc(N4CCCCC4)c(F)cc3c2=O)cc1, COc1ccccc1C1C(C(=O)N2CCCCC2)=C(C)Nc2nc3ccccc3n21 (stereo not drawn), CCOC(=O)c1sc(NC(=O)c2ccncc2)nc1C, COc1ccc2cc(C(=O)NCC3CCCO3)[nH]c2c1 (stereo not drawn), COc1ccc2c(c1)c(=O)c(C(=O)c1ccccc1)cn2CC(=O)Nc1ccc2c(c1)OCCO2, COc1ccc(C(CNC(=O)c2ccc(NS(=O)(=O)c3ccc(F)c(C)c3)cc2)N(C)C)cc1 (stereo not drawn)
